# Test results published in ChEMBL document CHEMBL1961873, “Compounds: GSK PKIS; Assays: Nanosyn kinase panel” (2012).
# Target: Protein kinase C beta type (Homo sapiens) (UniProt P05771);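 note: mean inhibition value, enzyme form tested was the PKC-beta1 splice variant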
# Details: at 1 µM
# Sequence of Protein kinase C beta type (Homo sapiens) (P05771 2-671 limits assumed): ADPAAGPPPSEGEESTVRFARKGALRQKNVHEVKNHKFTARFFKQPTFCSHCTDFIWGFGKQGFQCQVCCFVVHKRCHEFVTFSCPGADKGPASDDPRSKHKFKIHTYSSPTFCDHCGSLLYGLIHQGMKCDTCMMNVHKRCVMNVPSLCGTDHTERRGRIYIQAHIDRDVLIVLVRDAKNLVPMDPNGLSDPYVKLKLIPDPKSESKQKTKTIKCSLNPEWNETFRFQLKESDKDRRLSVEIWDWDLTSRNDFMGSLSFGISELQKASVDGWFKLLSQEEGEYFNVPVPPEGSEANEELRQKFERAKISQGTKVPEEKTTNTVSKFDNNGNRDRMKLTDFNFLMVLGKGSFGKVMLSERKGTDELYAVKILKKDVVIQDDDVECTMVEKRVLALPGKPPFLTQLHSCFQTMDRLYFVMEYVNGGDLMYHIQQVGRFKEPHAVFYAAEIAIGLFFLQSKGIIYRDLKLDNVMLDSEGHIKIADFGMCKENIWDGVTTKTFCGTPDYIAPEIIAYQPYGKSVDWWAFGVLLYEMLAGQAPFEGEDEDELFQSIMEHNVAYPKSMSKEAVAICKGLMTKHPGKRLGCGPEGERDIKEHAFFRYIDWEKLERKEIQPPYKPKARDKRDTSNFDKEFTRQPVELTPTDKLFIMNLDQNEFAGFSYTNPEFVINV
row,SMILES,inhibition [%]
1,COc1cc2ncn(-c3cc(O[C@@H](C)c4ccccc4Cl)c(C(N)=O)s3)c2cc1OC,4.55
2,CCc1cccc(NC(=O)Nc2ccc(Oc3ccc4nc(NC(=O)OC)[nH]c4c3)cc2)c1,1.12
3,CCn1c(-c2nonc2N)nc2cncc(C(=O)N3CCNCC3)c21,4.3
4,O=C1Nc2ccc(C(=O)c3ccco3)cc2C1=Cc1cc(Cl)c(O)c(Cl)c1,1.37
5,COc1ccc(-c2coc3ncnc(N)c23)cc1,-0.25
6,CCn1c(-c2nonc2N)nc2cncc(C(=O)N3CC[C@H](N)C3)c21,74.5
7,Cc1cccc(-c2n[nH]cc2-c2ccc3ncccc3n2)n1,0.39
8,NS(=O)(=O)c1cccc(-c2ccc3c(NC(=O)C4CC4)n[nH]c3c2)c1,2.66
9,COC(=O)Nc1nc2cc(Oc3ccc(NC(=O)Nc4cccc(C(=O)O)c4)cc3)ccc2[nH]1,1.6
10,CN1CCC(C(=O)Nc2n[nH]c3nnc(-c4ccccc4)cc23)CC1,1.27

# Target: Protein kinase C eta type (Homo sapiens) (UniProt P24723)
# Details: at 0.1 µM
# Sequence of Protein kinase C eta type (Homo sapiens) (P24723 whole entry): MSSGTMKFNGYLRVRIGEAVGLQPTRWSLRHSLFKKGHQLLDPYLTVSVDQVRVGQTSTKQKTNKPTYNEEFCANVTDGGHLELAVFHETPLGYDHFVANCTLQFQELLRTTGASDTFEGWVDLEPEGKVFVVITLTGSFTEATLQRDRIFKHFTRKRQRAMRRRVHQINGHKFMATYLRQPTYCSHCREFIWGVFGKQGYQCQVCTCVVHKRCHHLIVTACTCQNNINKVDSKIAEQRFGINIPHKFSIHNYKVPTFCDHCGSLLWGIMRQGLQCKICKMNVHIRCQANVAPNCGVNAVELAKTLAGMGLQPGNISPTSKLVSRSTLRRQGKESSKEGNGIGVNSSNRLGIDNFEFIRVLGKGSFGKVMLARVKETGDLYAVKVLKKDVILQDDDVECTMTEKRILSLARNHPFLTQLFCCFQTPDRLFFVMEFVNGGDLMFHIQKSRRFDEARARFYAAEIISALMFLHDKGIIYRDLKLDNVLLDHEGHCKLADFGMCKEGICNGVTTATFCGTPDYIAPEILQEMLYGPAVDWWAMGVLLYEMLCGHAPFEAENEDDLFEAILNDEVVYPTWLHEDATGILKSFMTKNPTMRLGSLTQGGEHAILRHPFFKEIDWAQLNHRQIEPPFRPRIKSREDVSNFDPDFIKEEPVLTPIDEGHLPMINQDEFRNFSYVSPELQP
row,SMILES,inhibition [%]
1,CCCN1CCC=C(c2ccc(Nc3nc(Nc4ccccc4C(N)=O)c4cc[nH]c4n3)c(C)c2)C1,5.56
2,CS(=O)(=O)CCNCc1nc(-c2ccc3ncnc(Nc4ccc(F)c(Cl)c4)c3c2)cs1,1.59
3,COc1cc2c(cc1Nc1nc(N3CCc4ccccc43)c3cc[nH]c3n1)N(C(=O)CN(C)C)CC2,3.35
4,COc1cc2ncn(-c3cc(OCc4ccccc4Cl)c(C(N)=O)s3)c2cc1OC,1.47
5,CS(=O)(=O)CCNCc1ccc(-c2ccc3ncnc(Nc4ccc(OCc5ccccc5)c(Cl)c4)c3c2)o1,1.32
6,Nc1ncnc2occ(-c3ccc(NC(=O)Nc4cccc(C(F)(F)F)c4)cc3)c12,0.55
7,COc1ccc(-c2ccncc2)cc1C(N)=O,3.72
8,Fc1cccc(COc2ccc(Nc3ncnc4cc(-c5ccc[nH]5)sc34)cc2Cl)c1,2.87
9,CCn1c(-c2nonc2N)nc2c(N3CCCC3)nccc21,1.82
10,Cc1nn(C)c2cc(N(C)c3ccnc(Nc4cccc(S(N)(=O)=O)c4)n3)ccc12,4.55
11,CC(=O)Nc1cccc(C#Cc2cncnc2Nc2ccc(OCc3cccc(F)c3)c(Cl)c2)n1,0.65
12,Nc1nc(-c2ccc3c(c2)C(=Cc2cc(Br)c(O)c(Br)c2)C(=O)N3)cs1,-1.62
13,CCN1CCC(CC(=O)Nc2n[nH]c3nc(-c4cccs4)c(Br)cc23)CC1,-3.78
14,COc1ccc2cc(-c3c(-c4ccncc4)nc(-c4ccc([S+](C)[O-])cc4)n3C)ccc2c1 (stereo not drawn),2.61
15,NS(=O)(=O)c1ccc(N/N=C2\C(=O)Nc3ccc(C(=O)NCCc4c[nH]cn4)cc32)cc1,5.07
16,CS(=O)(=O)CCNCc1ccc(-c2ccc3ncnc(Nc4ccc(OCc5cccc(F)c5)c(C(F)(F)F)c4)c3c2)o1,4.51
17,Nc1nc(-c2ccccn2)c(-c2ccc3ncccc3n2)s1,5.03

row,SMILES,inhibition [%]
1,c1cnn2ncc(-c3ccnc(Nc4ccc5c(c4)OCCO5)n3)c2c1,4.51
2,Cc1ccc(C(=O)NC2CCCCC2)cc1-c1ccc(C(=O)NCC2CC2)cc1,3.2
3,CS(=O)(=O)Nc1ccc(N/C=C2\C(=O)Nc3ccccc32)cc1,-0.7
4,CC1=C(C(=O)Nc2ccc3[nH]ncc3c2)C(c2ccc3ccccc3c2)CC(=O)N1 (stereo not drawn),4.97
5,CC1=C(C(=O)Nc2ccc3[nH]ncc3c2)C(c2ccc(Cl)c(Cl)c2)CC(=O)N1 (stereo not drawn),0.22
6,COc1ccc(COc2ccc(Cc3cnc(N)nc3N)cc2OC)cc1,1.31
7,NCc1ccc(-c2nc(-c3ccc(Cl)c(O)c3)c(-c3ccncc3)[nH]2)cc1,1.93
8,COc1cc2ncn(-c3cc(O[C@@H](C)c4ccccc4Cl)c(C(N)=O)s3)c2cc1OC,5.28
9,CCc1cccc(NC(=O)Nc2ccc(Oc3ccc4nc(NC(=O)OC)[nH]c4c3)cc2)c1,2.69
10,CCn1c(-c2nonc2N)nc2cncc(C(=O)N3CCNCC3)c21,6.14
11,O=C1Nc2ccc(C(=O)c3ccco3)cc2C1=Cc1cc(Cl)c(O)c(Cl)c1,4.29
12,COc1ccc(-c2coc3ncnc(N)c23)cc1,3.06
13,CCn1c(-c2nonc2N)nc2cncc(C(=O)N3CC[C@H](N)C3)c21,51.2
14,Cc1cccc(-c2n[nH]cc2-c2ccc3ncccc3n2)n1,-0.08
15,NS(=O)(=O)c1cccc(-c2ccc3c(NC(=O)C4CC4)n[nH]c3c2)c1,-2.13
16,COC(=O)Nc1nc2cc(Oc3ccc(NC(=O)Nc4cccc(C(=O)O)c4)cc3)ccc2[nH]1,-0.35
17,CN1CCC(C(=O)Nc2n[nH]c3nnc(-c4ccccc4)cc23)CC1,4.63

# Target: Protein kinase C eta type (Homo sapiens) (UniProt P24723)
# Details: at 1 µM
row,SMILES,inhibition [%]
1,CCCN1CCC=C(c2ccc(Nc3nc(Nc4ccccc4C(N)=O)c4cc[nH]c4n3)c(C)c2)C1,4.73
2,CS(=O)(=O)CCNCc1nc(-c2ccc3ncnc(Nc4ccc(F)c(Cl)c4)c3c2)cs1,3.26
3,COc1cc2c(cc1Nc1nc(N3CCc4ccccc43)c3cc[nH]c3n1)N(C(=O)CN(C)C)CC2,-0.3
4,COc1cc2ncn(-c3cc(OCc4ccccc4Cl)c(C(N)=O)s3)c2cc1OC,2.19
5,CS(=O)(=O)CCNCc1ccc(-c2ccc3ncnc(Nc4ccc(OCc5ccccc5)c(Cl)c4)c3c2)o1,-1.74
6,Nc1ncnc2occ(-c3ccc(NC(=O)Nc4cccc(C(F)(F)F)c4)cc3)c12,6.96
7,COc1ccc(-c2ccncc2)cc1C(N)=O,6.14
8,Fc1cccc(COc2ccc(Nc3ncnc4cc(-c5ccc[nH]5)sc34)cc2Cl)c1,4.5
9,CCn1c(-c2nonc2N)nc2c(N3CCCC3)nccc21,11.2
10,Cc1nn(C)c2cc(N(C)c3ccnc(Nc4cccc(S(N)(=O)=O)c4)n3)ccc12,2.34
11,CC(=O)Nc1cccc(C#Cc2cncnc2Nc2ccc(OCc3cccc(F)c3)c(Cl)c2)n1,3.65
12,Nc1nc(-c2ccc3c(c2)C(=Cc2cc(Br)c(O)c(Br)c2)C(=O)N3)cs1,-1.96
13,CCN1CCC(CC(=O)Nc2n[nH]c3nc(-c4cccs4)c(Br)cc23)CC1,0.16
14,COc1ccc2cc(-c3c(-c4ccncc4)nc(-c4ccc([S+](C)[O-])cc4)n3C)ccc2c1 (stereo not drawn),-1.46
15,NS(=O)(=O)c1ccc(N/N=C2\C(=O)Nc3ccc(C(=O)NCCc4c[nH]cn4)cc32)cc1,2.38
16,CS(=O)(=O)CCNCc1ccc(-c2ccc3ncnc(Nc4ccc(OCc5cccc(F)c5)c(C(F)(F)F)c4)c3c2)o1,4.84
17,Nc1nc(-c2ccccn2)c(-c2ccc3ncccc3n2)s1,2.77

row,SMILES,inhibition [%]
1,c1cnn2ncc(-c3ccnc(Nc4ccc5c(c4)OCCO5)n3)c2c1,8.26
2,Cc1ccc(C(=O)NC2CCCCC2)cc1-c1ccc(C(=O)NCC2CC2)cc1,-0.62
3,CS(=O)(=O)Nc1ccc(N/C=C2\C(=O)Nc3ccccc32)cc1,-4.5
4,CC1=C(C(=O)Nc2ccc3[nH]ncc3c2)C(c2ccc3ccccc3c2)CC(=O)N1 (stereo not drawn),14.1
5,CC1=C(C(=O)Nc2ccc3[nH]ncc3c2)C(c2ccc(Cl)c(Cl)c2)CC(=O)N1 (stereo not drawn),14.1
6,COc1ccc(COc2ccc(Cc3cnc(N)nc3N)cc2OC)cc1,-0.03
7,NCc1ccc(-c2nc(-c3ccc(Cl)c(O)c3)c(-c3ccncc3)[nH]2)cc1,3.81
8,COc1cc2ncn(-c3cc(O[C@@H](C)c4ccccc4Cl)c(C(N)=O)s3)c2cc1OC,3.1
9,CCc1cccc(NC(=O)Nc2ccc(Oc3ccc4nc(NC(=O)OC)[nH]c4c3)cc2)c1,2.14
10,CCn1c(-c2nonc2N)nc2cncc(C(=O)N3CCNCC3)c21,4.16
11,O=C1Nc2ccc(C(=O)c3ccco3)cc2C1=Cc1cc(Cl)c(O)c(Cl)c1,7.64
12,COc1ccc(-c2coc3ncnc(N)c23)cc1,2.62
13,CCn1c(-c2nonc2N)nc2cncc(C(=O)N3CC[C@H](N)C3)c21,88.3
14,Cc1cccc(-c2n[nH]cc2-c2ccc3ncccc3n2)n1,2.61
15,NS(=O)(=O)c1cccc(-c2ccc3c(NC(=O)C4CC4)n[nH]c3c2)c1,-2.3
16,COC(=O)Nc1nc2cc(Oc3ccc(NC(=O)Nc4cccc(C(=O)O)c4)cc3)ccc2[nH]1,3.15
17,CN1CCC(C(=O)Nc2n[nH]c3nnc(-c4ccccc4)cc23)CC1,5.6
